Assay results taken from PubChem BioAssay (NCATS).
Results filed as inconclusive are left out. Entries that show only a call come without a potency. Active and inactive are the calls of the source. The call rests on the fitted dose curve; in most records, active means well fitted curve in the direction sought with a large enough effect; inconclusive means small, poorly fitted or top-dose-only effect, or another doubt; inactive means no such curve, though single readings can be large; an effect the other way counts as inactive or inconclusive.

What was measured:
[1] = biological target: Aldehyde dehydrogenase, mitochondrial (Homo sapiens) (UniProt P05091); test: qHTS for Inhibitors of the Aldehyde Dehydrogenase Family (ALDH2) Primary screen (AID 2061308); further: nearly all actives have a fitted effect of over 55% in size
[2] = biological target: Retinaldehyde dehydrogenase 3 (Homo sapiens) (UniProt P47895); test: qHTS for Inhibitors of the Aldehyde Dehydrogenase Family (ALDH1A3) Primary screen (AID 2061315)

Row | Structure (SMILES) | Potency [1] | Potency [2]
1 | Cc1sc(NC(=O)Cc2ccc3c(c2)OCO3)nc1-c1ccc2c(c1)CCN2C(=O)c1ccccc1C(F)(F)F | inactive | inactive
2 | O=C(Nc1ccc(S(=O)(=O)Nc2nccs2)cc1)c1ccnc(-c2ccccc2)c1 | inactive | inactive
3 | O=C1CCCC2=C1C1(CCCC1)N=C(Nc1nc3cc4ccccc4cc3o1)N2 | inactive | inactive
4 | CC(=O)Nc1sc2c(c1-c1cccs1)CCNC2 | inactive | inactive
5 | Cc1cnc(-c2ccccc2CO)nc1NCc1ccc(-c2cccnc2)cc1 | inactive | inactive
6 | O=C(Nc1ccc([S+](=O)([O-])Nc2nccs2)cc1)c1ccn[nH]1 | inactive | inactive
7 | CCCn1c(C)nc2c(NCCCN(CC)CC)nc(C)nc21 | inactive | inactive
8 | O=C(Nc1ccc(-c2ccccc2)cc1)Nc1nnc(-c2ccncc2)s1 | inactive | inactive
9 | CN(C)c1ccccc1-c1csc(N2CCC(C(N)=O)CC2)n1 | inactive | inactive
10 | Clc1ccc(-c2nc3ccccc3s2)cc1 | inactive | inactive
11 | O=C1CCc2cc([S+](=O)([O-])NC3CCOCC3)ccc2N1 | inactive | inactive
12 | FC(F)(F)c1cccc(N2CCN(C(=S)Nc3ccncc3)CC2)c1 | inactive | inactive
13 | CS(=O)(=O)Nc1ccc(-c2nc(NCc3ccc(-c4ccnc(C(F)(F)F)c4)cc3)c3ccccc3n2)cc1 | inactive | inactive
14 | COC(=O)[C@H](Cc1ccc(O[S+](=O)([O-])c2cccc3cnccc23)cc1)N(C)[S+](=O)([O-])c1ccc2cnccc2c1 | inactive | inactive
15 | COc1cccc(CNc2ccc(S(=O)(=O)Nc3cnc4ccccc4c3)cc2)c1O | inactive | inactive
16 | Cc1cc(C)nc(NC(=S)N2CCN(c3cccc(Cl)c3Cl)CC2)c1 | inactive | inactive
17 | Nc1nc2c(c(N3CC[C@@H](N)C3)n1)CCCc1ccccc1-2 | inactive | inactive
18 | Cc1cc(C)nc(NC(=S)N2CCN(c3ccc(F)cc3F)CC2)c1 | inactive | inactive
19 | O=C(Nc1ccc(F)c(C(F)(F)F)c1)Nc1ccc(-c2ccncc2)s1 | inactive | inactive
20 | CN(Cc1ccco1)c1ncnc2ccc(-c3ccc4c(c3)OCCO4)cc12 | inactive | inactive
21 | O=[S+]([O-])(c1ccc2c(c1)OCCO2)N1CCN([S+](=O)([O-])c2c(O)cc(F)cc2F)CC1 | inactive | inactive

Row | Structure (SMILES) | Potency [1] | Potency [2]
22 | CNCC(=O)Nc1ccc(Cl)cc1C(=O)c1ccc[nH]1 | inactive | inactive
23 | Cc1ccc(-c2ccc(=O)n(CC(=O)N(C)C(C)C(C)C)n2)cc1 (configuration not stated) | inactive | inactive
24 | O=S(=O)(Nc1nccs1)c1ccc(NCc2cccc(Cl)c2Cl)cc1 | inactive | inactive
25 | Brc1ccc(-c2csc(N3CCCCC3)n2)cc1 | inactive | inactive
26 | FC(F)(F)c1ccccc1-c1nc(NCc2cccc3ccccc23)c2ccccc2n1 | inactive | inactive
27 | Cc1cc(-c2nnc3n2CCCCC3)c(C)n1-c1cccc(C(F)(F)F)c1 | inactive | inactive
28 | O=C(NCc1nnc(-c2cc3ccccc3[nH]2)s1)c1ccccc1 | inactive | inactive
29 | Cc1ccc(-c2ccc(CNc3nc(-c4ccccc4C(C)C)nc4ccccc34)cc2)cn1 | inactive | inactive
30 | O=S(=O)(c1ccc2c(c1)OCCO2)N1CCN(S(=O)(=O)c2cccc3cccnc23)CC1 | inactive | inactive
31 | CCc1nn2c(=O)cc(N3C(C)CNCC3C)nc2s1 (configuration not stated) | inactive | inactive
32 | COc1cccc(CNc2ccc(S(=O)(=O)Nc3ncccn3)cc2)c1O | inactive | inactive
33 | Cc1ccc(CNc2ccc(N3CCN(C(=O)OC(C)(C)C)CC3=O)cc2)cc1 | inactive | inactive
34 | CCCn1c(C)nc2c(NCCCCN3CCCC3)nc(C)nc21 | inactive | inactive
35 | CCCn1c(C)nc2c(N3CCN(C)CC3)nc(C)nc21 | inactive | inactive
36 | NC(=O)C1CCN(c2nc(-c3cccc(Br)c3)cs2)CC1 | inactive | inactive
37 | CC1=C(C(=O)Nc2ccon2)C2(CCCC2)N=C(Nc2nc3ccccc3o2)N1 | inactive | inactive
38 | Cc1cnc(-c2ccccc2C2CC2)nc1NCc1ccc(-c2cccnc2)cc1 | inactive | inactive
39 | COc1ccccc1OC1=NS(=O)(=O)c2ccccc21 | inactive | inactive
40 | Cc1cccc(S(=O)(=O)Nc2cnccc2C(=O)Nc2nc(-c3ccccc3)cs2)c1 | inactive | inactive
41 | Cc1ccc(CC(=O)Nc2nc(-c3ccc4c(c3)CCN4C(=O)c3ccccc3C)c(C)s2)cc1C | inactive | inactive
